# According to PubChem BioAssay (Tox21):
# Values joined by “and” are separate entries in the source; they are usually repeats but may differ in a detail not shown here. Equal entries are not always repeated. Records with an inconclusive call do not appear. Entries that show only a call come without a potency. Active and inactive are the calls of the source. Unless noted, calls come from the whole dose curve; as a rule, active = well fitted curve in the direction sought with a large enough effect in the repeat runs; inconclusive = weak or mixed curves; inactive = no such curve, though single readings can be large; an effect the other way counts as inactive or inconclusive.
# Legend:
# [1] = qHTS assay to identify small molecule antagonists of the glucocorticoid receptor (GR) signaling pathway - cell viability counter screen (AID 720693); details: GR-bla HeLa viability, CellTiter-Glo luminescence, 18 h, with 5 nM dexamethasone present; series mostly up to 58.5 µM; note: nearly all actives have a fitted effect of over 55% in size
# [2] = qHTS assay for identifying genotoxic compounds that show differential cytotoxicity against isogenic chicken DT40 cell lines with known DNA damage response pathways - wild type cell line (AID 743012); details: DT40 wild type chicken cells viability, CellTiter-Glo, 40 h; series mostly up to 68.4 µM; note: nearly all actives have a fitted effect of over 60% in size; note: potency is the fitted concentration of half-maximal effect
# How it was run: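 Endpoint: CellTiter-Glo luminescence, 30 min RT. Cells: wild type DT40, 300/well. Exposure: compounds in DMSO, 40 h, 37 C/5% CO2, after ~0.5 h pre-incubation.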
# [3] = qHTS assay for identifying genotoxic compounds that show differential cytotoxicity against isogenic chicken DT40 cell lines with known DNA damage response pathways - Rev3 mutant cell line (AID 743014); details: chicken DT40 Rev3-/- viability, CellTiter-Glo, 40 h; series mostly up to 68.4 µM; note: nearly all actives have a fitted effect of over 55% in size; note: potency is the fitted concentration of half-maximal effect
# [4] = qHTS assay for identifying genotoxic compounds that show differential cytotoxicity against isogenic chicken DT40 cell lines with known DNA damage response pathways - Rad54/Ku70 mutant cell line (AID 743015); details: DT40 Rad54/Ku70 mutant viability, CellTiter-Glo, 40 h; series mostly up to 66.8 µM; note: nearly all actives have a fitted effect of over 60% in size; note: potency is the fitted concentration of half-maximal effect
# [5] = qHTS assay to identify small molecule antagonists of the androgen receptor (AR) signaling pathway - cell viability counter screen (AID 743033; note: nearly all actives have a fitted effect of over 45% in size); details: AR-bla HEK293 viability, CellTiter-Glo luminescence, 16 h; series mostly up to 58.5 µM
# [6] = qHTS assay to identify small molecule antagonists of the androgen receptor (AR) signaling pathway using the MDA cell line - cell viability counter screen (AID 743041; note: nearly all actives have a fitted effect of over 45% in size); details: MDA-kb2 viability, CellTiter-Fluor, 16 h, cells co-treated with R1881 androgen agonist; series mostly up to 70.3 µM
# How it was run: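 Compound exposure lasted 16 h at 37C in MDA-kb2 AR-luc cells stimulated with R1881. Protease-based CellTiter-Fluor reagent was applied for the final 30 min and fluorescence measured.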
# [7] = biological target: Androgen receptor (Homo sapiens) (UniProt P10275); assay: qHTS assay to identify small molecule antagonists of the androgen receptor (AR) signaling pathway (AID 743035; active = well fitted inhibition curve with a large enough effect in the signal ratio in the repeat runs, not every such curve was filed as active; the % refers to the signal ratio); details: HEK293 AR-UAS-bla, R1881-stimulated, beta-lactamase FRET, 16 h; series mostly up to 58.5 µM
# How it was run: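 R1881 agonist challenge of a HEK293 UAS-beta-lactamase AR reporter line in the presence of compound (16 h, 37C); signal taken as FRET fluorescence after 2 h with LiveBLAzer B/G substrate at room temperature.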
# [8] = biological target: Androgen receptor (Homo sapiens) (UniProt P10275); assay: qHTS assay to identify small molecule agonists of the androgen receptor (AR) signaling pathway (AID 743036; active = well fitted activation curve with a large enough effect in the signal ratio in the repeat runs, with a control signal flat, not every such curve was filed as active; the % refers to the signal ratio); details: HEK293 AR-UAS-bla GripTite, beta-lactamase FRET ratio, 16 h; series mostly up to 62.4 µM
# How it was run: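 HEK293 cells stably carrying a UAS-driven beta-lactamase reporter (GeneBLAzer AR-UAS-bla-GripTite) were plated at 2,000 cells/well, rested 4 h at 37C, then exposed to compounds in DMSO for 16 h. LiveBLAzer B/G FRET substrate was added for 2 h at room temperature; fluorescence read.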
# [9] = biological target: Androgen receptor (Homo sapiens) (UniProt P10275); assay: qHTS assay to identify small molecule agonists of the androgen receptor (AR) signaling pathway using the MDA cell line (AID 743040; note: nearly all actives have a fitted effect of over 20% in size); details: MDA-kb2 AR-luc cells, MMTV luciferase, 16 h; series mostly up to 70.3 µM
# How it was run: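 Testing was done with the MDA-kb2 AR-luc line, a human breast carcinoma stably transfected with MMTV-luciferase containing AR and GR response elements. Cells were exposed 16 h at 37C before ONE-Glo luminescence detection.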
# [10] = biological target: Androgen receptor (Homo sapiens) (UniProt P10275); assay: qHTS assay to identify small molecule antagonists of the androgen receptor (AR) signaling pathway using the MDA cell line (AID 743042; note: nearly all actives have a fitted effect of over 55% in size); details: MDA-kb2 AR-luc, MMTV luciferase, R1881 antagonist, 16 h; series mostly up to 70.3 µM
# How it was run: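 MDA-kb2 breast carcinoma cells carrying MMTV-luciferase (AR/GR responsive) were co-treated with compounds and the agonist R1881 for 16 h at 37C. Inhibition read as ONE-Glo luminescence; CellTiter-Fluor fluorescence measured in parallel for cytotoxicity.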
# Chain of Androgen receptor (Homo sapiens) (P10275 whole entry, looked up): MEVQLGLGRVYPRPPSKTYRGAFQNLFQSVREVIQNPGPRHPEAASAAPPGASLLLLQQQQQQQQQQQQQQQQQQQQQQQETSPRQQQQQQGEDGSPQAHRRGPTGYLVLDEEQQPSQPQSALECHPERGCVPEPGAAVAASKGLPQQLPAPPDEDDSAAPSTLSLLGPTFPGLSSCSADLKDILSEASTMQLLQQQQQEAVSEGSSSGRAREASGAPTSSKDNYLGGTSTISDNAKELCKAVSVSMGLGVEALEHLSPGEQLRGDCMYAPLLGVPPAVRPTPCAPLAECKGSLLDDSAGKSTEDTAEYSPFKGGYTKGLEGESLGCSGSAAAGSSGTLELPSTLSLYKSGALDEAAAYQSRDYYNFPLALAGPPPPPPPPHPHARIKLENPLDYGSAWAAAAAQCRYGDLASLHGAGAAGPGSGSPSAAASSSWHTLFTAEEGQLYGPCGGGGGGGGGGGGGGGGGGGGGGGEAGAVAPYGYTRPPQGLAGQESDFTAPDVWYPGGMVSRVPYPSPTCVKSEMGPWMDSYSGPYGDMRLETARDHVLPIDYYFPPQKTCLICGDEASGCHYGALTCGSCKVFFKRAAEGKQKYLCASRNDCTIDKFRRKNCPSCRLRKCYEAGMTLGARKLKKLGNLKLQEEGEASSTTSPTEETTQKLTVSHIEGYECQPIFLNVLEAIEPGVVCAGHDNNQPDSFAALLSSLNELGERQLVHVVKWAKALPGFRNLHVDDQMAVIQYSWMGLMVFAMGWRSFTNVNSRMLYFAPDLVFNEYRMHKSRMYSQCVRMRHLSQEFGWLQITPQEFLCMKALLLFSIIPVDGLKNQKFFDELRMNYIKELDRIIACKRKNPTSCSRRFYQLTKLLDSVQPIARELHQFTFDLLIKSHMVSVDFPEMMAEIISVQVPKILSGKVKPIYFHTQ
Structure (SMILES),Potency [1],Potency [2],Potency [3],Potency [4],Potency [5],Potency [6],Potency [7],outcome [8],Potency [9],outcome [10]
O=C(Cc1ccccc1)OCc1ccccc1,inactive,inactive,inactive,inactive,inactive,inactive,,,,
ClC(Br)Br,inactive,inactive,inactive,inactive,,inactive,,,,
C[C@]12CC[C@H]3[C@@H](CC=C4C[C@@H](O)CC[C@@]43C)[C@@H]1CC[C@@H]2O,inactive,inactive,inactive,29.8 µM (active),inactive,inactive,,,,
CCCCc1c(C)nc(NCC)[nH]c1=O,inactive,inactive,inactive,inactive,inactive,inactive,,,,
O=C(CCN1CC1)OCC(CO)(COC(=O)CCN1CC1)COC(=O)CCN1CC1,inactive,inactive,inactive,inactive,,inactive,,,,
ClCC(Cl)(Cl)Cl,inactive,inactive,inactive,inactive,inactive,inactive,,,,
N#CC(O)c1ccccc1 (centres undefined),inactive,inactive,inactive,inactive,inactive,inactive,,,,
CNC(=O)Oc1c(C(C)(C)C)cc(C)cc1C(C)(C)C,inactive,inactive,inactive,,inactive,inactive,inactive,inactive,inactive,inactive
CCCCP(CCCC)CCCC,inactive,inactive,,inactive,inactive,inactive,,,,
OC(c1ccccc1)(c1ccccc1)C1CCNCC1,inactive,11.4 µM (active),inactive,,inactive,inactive,,,,
O=C(CCCN1CCC(n2c(=O)[nH]c3ccccc32)CC1)c1ccc(F)cc1,inactive,12.7 µM (active),,10.1 µM (active),inactive,inactive,inactive,inactive,inactive,inactive
CS(=O)(=O)c1cc(C(F)(F)F)ccc1C(=O)c1cnoc1C1CC1,inactive,inactive,,inactive,,inactive,,,,
COc1cccc(C(=O)NN(C(=O)c2cc(C)cc(C)c2)C(C)(C)C)c1C,inactive,,68.6 µM (active),61.1 µM (active),inactive,,,,,
COC(=O)c1c(C(F)F)nc(C(F)(F)F)c(C2=NCCS2)c1CC(C)C,inactive,,61.1 µM (active),61.1 µM (active),inactive,inactive,inactive,inactive,inactive,inactive
CCOP(=O)(OCC)OP(=O)(OCC)OCC,inactive,inactive,,inactive,inactive,inactive,inactive,inactive,inactive,inactive
COC(=O)c1ccccc1S(=O)(=O)NC(=O)N(C)c1nc(C)nc(OC)n1,inactive,,inactive,inactive,inactive,inactive,,,,
CCCCC(=O)Cl,inactive,inactive,,inactive,inactive,inactive,,,,
CC(C)(C)NCC(O)c1cc(Cl)c(N)c(Cl)c1 (centres undefined),inactive,inactive,,inactive,,inactive,inactive,inactive,inactive,inactive
Cc1cc(C)nc(Nc2ccccc2)n1,inactive,inactive,,,inactive,inactive,,,,

Structure (SMILES),Potency [1],Potency [2],Potency [3],Potency [4],Potency [5],Potency [6],Potency [7],outcome [8],Potency [9],outcome [10]
CCCCOC(=O)c1ccccc1N,inactive,inactive,inactive,,inactive,inactive,,,,
C1CCC(C2CCCCC2)CC1,inactive,,54.5 µM (active),54.5 µM (active),inactive,,,,,
CC(=O)Nc1cc([As](=O)(O)O)ccc1O,inactive,inactive,,inactive,,inactive,,,,
O=C(Oc1ccc(Br)cc1)N1CCN2CCC1CC2,inactive,,54.5 µM (active),61.1 µM (active),inactive,inactive,,,,
CCOc1nc(C(Cl)(Cl)Cl)ns1,inactive,,inactive,inactive,inactive,inactive,,,,
O=[N+]([O-])c1cccc(O)c1,inactive,inactive,,inactive,,inactive,,,,
COc1cc(C[C@@H](C)N)c(OC)cc1C,inactive,,inactive,inactive,,inactive,,,,
CC(C1CC1)C(O)(Cn1cncn1)c1ccc(Cl)cc1 (centres undefined),inactive,48.3 µM (active),,,inactive,inactive,,,,
CN1C[C@@H](NS(=O)(=O)N(C)C)C[C@@H]2c3cccc4c3c(cn4C)C[C@H]21,inactive,21.1 µM (active),,,inactive,inactive,,,,
CCOP(=S)(OCC)SCSc1ccc(Cl)cc1,inactive,inactive,,inactive,inactive,inactive,,,,
CCCSP(=O)(OCC)Oc1ccc(Br)cc1Cl (centres undefined),inactive,,33.3 µM (active),29.7 µM (active),inactive,inactive,,,,
Nc1c(Br)cc([N+](=O)[O-])cc1[N+](=O)[O-],inactive,inactive,,,,,,,inactive,inactive
CCOC(=O)N(C)C(=O)CSP(=S)(OCC)OCC,inactive,30.6 µM (active),,24.3 µM (active),,inactive,,,,
Cc1ncc(CNC(=O)N(CCCl)N=O)c(N)n1,inactive,inactive,,inactive,inactive,inactive,,,,
Nc1cnn(-c2ccccc2)c(=O)c1Cl,inactive,inactive,,inactive,inactive,inactive,,,,
C#CCN1C(=O)COc2cc(F)c(N3C(=O)C4=C(CCCC4)C3=O)cc21,inactive,61.1 µM (active),,,inactive,inactive,,inactive,inactive,
CC(C)(C)OC(=O)c1ncn2c1[C@@H]1CCCN1C(=O)c1c(Br)cccc1-2,inactive,26.6 µM (active),,,inactive,inactive,,,,
NC1=NC(=O)C(c2ccccc2)O1 (centres undefined),inactive,inactive,,inactive,,inactive,,,,
O=C(N[C@H]1CN2CCC1CC2)c1cc2ccoc2cn1,inactive,inactive,,,,inactive,inactive,inactive,inactive,inactive

Structure (SMILES),Potency [1],Potency [2],Potency [3],Potency [4],Potency [5],Potency [6],Potency [7],outcome [8],Potency [9],outcome [10]
O=[N+]([O-])c1ccc2c3c(cccc13)CC2,inactive,inactive,19.3 µM (active),,inactive,inactive,,,,
CCC1(c2ccccc2)C(=O)N=C(O)NC1=O (centres undefined),inactive,inactive,inactive,,inactive,inactive,,,,
CN1C(=S)CN=C(c2ccccc2)c2cc(Cl)ccc21,inactive,23.7 µM (active),,29.8 µM (active),inactive,,,,,
CNC(=O)N(C)c1nc2ccccc2s1,inactive,inactive,,inactive,inactive,inactive,,,inactive,inactive
Cc1ncc2n1-c1ccc(Cl)cc1C(c1ccccc1F)=NC2,inactive,,inactive,,inactive,inactive,,,,
O=C(O)C(Br)CBr (centres undefined),inactive,,,inactive,inactive,inactive,,,,
COP(=S)(OC)Oc1ccc(S(N)(=O)=O)cc1,inactive,,,inactive,inactive,inactive,,,,
OC(Cn1cncn1)(c1ccc(F)cc1)c1ccccc1F (centres undefined),inactive,,,,inactive,inactive,,,,
CCOP(=S)(OCC)Oc1nc(Cl)n(C(C)C)n1,inactive,,68.6 µM (active),,inactive,inactive,,,,
CCc1cc2c(s1)-n1c(C)nnc1CN=C2c1ccccc1Cl,inactive,,inactive,,inactive,inactive,,,,
CNC(=O)O/N=C(\C)SC,,inactive,inactive,inactive,inactive,inactive,,,,
CSc1ccc(C(=O)C(C)(C)N2CCOCC2)cc1,,48.6 µM (active),68.6 µM (active),48.6 µM (active),inactive,inactive,,,,
CC(=O)[C@H]1CC[C@H]2[C@@H]3CC[C@H]4C[C@H](O)CC[C@]4(C)[C@H]3C(=O)C[C@]12C,inactive,,,,,inactive,,,,
COC(=O)C(C)Oc1ccc(Oc2ccc(Cl)cc2Cl)cc1 (centres undefined),inactive,,,68.6 µM (active),,inactive,,,,
O=C(Nc1ccccc1)c1ccccc1I,,48.6 µM (active),27.3 µM (active),61.1 µM (active),inactive,inactive,,inactive,inactive,inactive
COc1cc2c(cc1OC)[C@@]13CCN4CC5=CCO[C@H]6CC(=O)N2[C@H]1[C@H]6[C@H]5C[C@H]43,,24.3 µM (active),24.3 µM (active),26.6 µM (active) and 13.7 µM (active),inactive,inactive,,,,
CCOC(=O)NC(=S)Nc1ccccc1NC(=S)NC(=O)OCC,,61.1 µM (active),30.6 µM (active),48.6 µM (active),inactive,inactive,,,,
CNC(=O)Oc1ccc(N(C)C)c(C)c1,,54.5 µM (active),34.4 µM (active),68.6 µM (active),inactive,,,,,
CSc1nc(N=[N+]=[N-])nc(NC(C)C)n1,inactive,,61.1 µM (active),,inactive,inactive,,,,
